What is called inhibition is the change of the read-out against control, counted positive when it falls.

“And” between values parts separate entries of the source, which are not always exact repeats. Identical values can stand only once. Screen size: about 350,000 compounds; about 2,300 (0.66%) were called active. The sample holds actives, similar compounds and a random draw of the others, so the mix is not that of the screen.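 How the source made its calls: active means mean inhibition of at least 50% after viability correction, with every replicate also passing that limit; inconclusive means mean reaches 50% but only one of two replicates passes; inactive means the rest.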 The source holds several records for some structures; these can differ, active in one and inactive in another.

The nature of this test: EWS/Fli-driven NR0B1 reporter inhibitors, primary screen, A673 cells, NR0B1 luciferase, luminescence, MLPCN library (AID 651661).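 Further: firefly luciferase signal divided by Alamar Blue viability fluorescence both relative to DMSO.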 As to conditions: viability-normalised, at 12.6 µM, stronger effect = higher value.
As to `CCC(C)Cn1c(O)cc2nn(-c3nc4ccccc4s3)c(=O)c-2c1C` (stereo not drawn), the inhibition was 64.5% (active).

On to `O=C(NCc1cccc(F)c1)[C@H]1[C@H](CO)[C@H]2Cn3c(cccc3=O)[C@@H]1N2`, for which the inhibition is -7.63% (inactive).

For `O=C(C1CCCC1)N1CC(=O)N2[C@H](C1)[C@@H](c1ccc(-c3ccccc3F)cc1)[C@@H]2CO`, the inhibition was -3.17% (inactive).

With `Cc1cc(=O)c2ccc(NC(=O)c3ccccc3)cc2[nH]1`, the inhibition was 9.56% (inactive).

Take `O=C(Nc1ccc(F)cc1)N1CCCCN2[C@H](CO)[C@H](c3ccc(C#Cc4ccccc4)cc3)[C@H]2C1`: the inhibition was 84.6% (active).

Take `O=[N+]([O-])/C=C/c1ccc2c(ccn2Cc2ccccc2)c1`: the inhibition was 68.6% (active).

Take `CC(C)Cn1c(N)c(C(=O)COC(=O)CN2C(=O)C3CC=CCC3C2=O)c(=O)n(C)c1=O` (stereo not drawn): the inhibition was 10.8% (inactive).

For `COc1ccc(C#Cc2ccc([C@H]3[C@@H](CO)N4CCCCN(C(=O)Nc5ccccc5)C[C@H]34)cc2)cc1`, the inhibition was 17.2% (inactive).

Regarding `C[C@H]1CN([C@@H](C)CO)C(=O)c2ccccc2-c2ccccc2CO[C@H]1CN(C)Cc1ccc(-c2ccccc2)cc1`, the inhibition is 8.23% (inactive).

On to `CC[C@]1(O)C[C@@H]2CN(CCc3c([nH]c4ccccc34)[C@@](C(=O)OC)(c3cc4c(cc3OC)N(C)[C@H]3[C@@](O)(C(=O)OC)[C@H](OC(C)=O)[C@]5(CC)C=CCN6CC[C@]43[C@@H]65)C2)C1`, for which the inhibition is 63% (active).

Turning to `CCCC(=O)Nc1nc2ccc(NC(=O)c3c(F)c(F)c(OC)c(F)c3F)cc2s1`, the inhibition was 57.7% (active).

As to `COc1cccc(S(=O)(=O)N2C[C@@H](O)COC[C@@H]3O[C@H](CC(=O)N4CCN(C)CC4)CC[C@H]32)c1`, the inhibition is 2.56% (inactive).

As to `Cc1noc(C)c1NC(=O)N(C)C[C@@H]1Oc2ccc(NC(=O)CCN3CCOCC3)cc2CC(=O)N([C@H](C)CO)C[C@@H]1C`, the inhibition was -3.43% (inactive).

For `O=C(Nc1cc(F)ccc1F)N1CCCCN2[C@H](CO)[C@@H](c3ccc(-c4cccnc4)cc3)[C@@H]2C1`, the inhibition is -2.34% (inactive).

For `COCC(=O)Nc1ccc2c(c1)C(=O)N(C)C[C@@H](OC)[C@@H](C)CN(CC1CCCCC1)[C@@H](C)CO2`, the inhibition is -0.183% (inactive).

Turning to `COCC(=O)N1[C@H](CO)[C@H](c2ccccc2)C12CN(C(=O)NC1CCCCC1)C2`, the inhibition is -12.4% (inactive).

For `Cc1ccc(C)c(S(=O)(=O)N2CCN(c3ncnc4sccc34)CC2)c1`, the inhibition is 51.5% (active).

Regarding `COc1cccc(S(=O)(=O)N2C[C@@H]3N[C@H](C2)C3c2ccc(-c3cccc(C(=O)N(C)C)c3)cc2)c1` (stereo partly drawn), the inhibition is 10.3% (inactive) and 3.54% (inactive).

On to `Cc1cc(-c2ccc(C)c(S(=O)(=O)Nc3ccc(S(N)(=O)=O)cc3)c2)on1`, for which the inhibition is 5.81% (inactive).

Take `COC(=O)CC1=NN(c2ccccc2)C(=O)C1`: the inhibition was 2.41% (inactive).

For `CN(C)CCCNC(=O)C[C@H]1CC[C@H]2[C@@H](COC[C@H](O)CN2CC2CCCCC2)O1`, the inhibition is -0.386% (inactive).

On to `C[C@H](CO)N1C[C@H](C)[C@@H](CN(C)S(=O)(=O)c2ccc([N+](=O)[O-])cc2)OCc2ccccc2-c2c(n(C)c3ccccc23)C1=O`, for which the inhibition is 14.6% (inactive).

Turning to `C[C@H]1CN([C@@H](C)CO)C(=O)c2cccc(NC(=O)Nc3ccc(C(F)(F)F)cc3)c2O[C@H]1CN(C)C(=O)NC1CCCCC1`, the inhibition is 56.1% (active).

For the molecule `CC(=O)N(CN1C(=O)C2C3C=CC(C3)C2C1=O)c1cccc(Cl)c1` (stereo not drawn), the inhibition was -2.77% (inactive).

With `C[C@@H]1CN([C@@H](C)CO)C(=O)Cc2cc(NC(=O)C3CCCCC3)ccc2O[C@@H]1CN(C)Cc1ccc(C(=O)Nc2ccccc2N)cc1`, the inhibition is 12.7% (inactive).

Take `C[C@@H]1CN([C@H](C)CO)C(=O)Cc2cc(NC(=O)Nc3ccccc3)ccc2O[C@H]1CN(C)Cc1ccc(Cl)c(Cl)c1`: the inhibition is 9.7% (inactive).

As for `COc1ccc(CNS(=O)(=O)c2ccc(-c3cnc(C4CC4)o3)cc2)cc1`, the inhibition was 4.87% (inactive).

On to `C[C@@H]1CCCCO[C@@H](CN(C)Cc2ccncc2)[C@H](C)CN([C@H](C)CO)C(=O)c2cc(NC(=O)NC3CCCCC3)ccc2O1`, for which the inhibition was 0.242% (inactive).

Turning to `COc1ccc(S(=O)(=O)Nc2ccc3c(c2)C(=O)N([C@H](C)CO)C[C@@H](C)[C@H](CN(C)C(=O)Nc2ccc4c(c2)OCO4)O3)cc1`, the inhibition is 0.75% (inactive).

As for `CO[C@@H]1CN(C)C(=O)c2cc(NC(=O)c3ccc(F)cc3)ccc2OC[C@H](C)N(C(=O)CN(C)C)C[C@H]1C`, the inhibition is 1.32% (inactive).

As to `CN(CCO)c1ccc(/C=N/Nc2nncc3ccccc23)cc1`, the inhibition is 67.2% (active).

Consider `O=C(Nc1ccccc1F)N[C@H]1CC[C@@H](CCNS(=O)(=O)c2ccc(F)cc2)O[C@@H]1CO`, for which the inhibition is 4.92% (inactive).

As to `CC[C@]1(O)CC2CN(CCc3c([nH]c4ccccc34)[C@@](C(=O)OC)(c3cc4c(cc3OC)N(C=O)[C@H]3[C@@](O)(C(=O)OC)[C@H](OC(C)=O)[C@]5(CC)C=CCN6CC[C@]43[C@@H]65)C2)C1` (stereo partly drawn), the inhibition was 61.7% (active).

As to `O=C(O)C(=Cc1ccc([N+](=O)[O-])cc1)CCc1ccccc1`, the inhibition is 5.5% (inactive).

Turning to `COCC#Cc1ccc([C@H]2[C@H](CO)N3C(=O)CN(C(=O)Nc4ccccc4F)C[C@@H]23)cc1`, the inhibition is 2.04% (inactive).

For the molecule `C[C@H](CO)N1C[C@H](C)[C@@H](CN(C)Cc2ccc(-c3ccccc3)cc2)Oc2ccc(NC(=O)CCCN(C)C)cc2CC1=O`, the inhibition was 4.89% (inactive).

As for `CCCN(C)C[C@@H]1OCc2cnnn2CCCC(=O)N([C@H](C)CO)C[C@@H]1C`, the inhibition was 0.738% (inactive).

Consider `O=C(CSc1ncn[nH]1)Nc1ccc(Br)cc1Br`, for which the inhibition is -25.6% (inactive).

With `CN(C)CC#Cc1ccc([C@@H]2[C@H](CO)N3CCCCN(C(=O)Nc4ccc(F)cc4)C[C@@H]23)cc1`, the inhibition is -2.85% (inactive).

Consider `C[C@H](CO)N1C[C@H](C)[C@H](CN(C)Cc2ccc(C(F)(F)F)cc2)Oc2ccc(NC(=O)CCCCCC(=O)Nc3ccccc3N)cc2CC1=O`, for which the inhibition is 52.3% (active).

With `C[C@@H]1CN([C@@H](C)CO)S(=O)(=O)c2ccc(C#Cc3ccccc3)cc2O[C@@H]1CN(C)C(=O)Nc1ccccc1`, the inhibition was 11% (inactive).

Take `CCn1c(SCC(=O)Nc2ccc3c(c2)OCCO3)nnc1-c1ccncc1`: the inhibition was 4.78% (inactive).

Take `Cc1onc(-c2ccccc2)c1C(=O)N=C(N)c1ccc(Cl)cc1`: the inhibition was -16.4% (inactive).

On to `COc1ccc(/C=C2\SC(=S)N(CCC(=O)N3CCOCC3)C2=O)cc1OC`, for which the inhibition was 0.114% (inactive).

In the case of `CN(CC(=O)NCc1ccc2c(c1)OCO2)CC(=O)Nc1ccc(F)c(F)c1F`, the inhibition is 3.77% (inactive).

As for `NC(=O)c1ccc(NC(=O)COC(=O)c2c3c(nc4ccccc24)/C(=C\c2ccc4c(c2)OCO4)CCC3)cc1`, the inhibition is -2.89% (inactive).

With `COc1ccccc1S(=O)(=O)N1C[C@@H]2N[C@H](C1)C2c1ccc(-c2cccc(C)c2)cc1` (stereo partly drawn), the inhibition is 61.1% (active) and 2.71% (inactive).

`CN(C)C(=O)[C@@H]1[C@@H](CO)[C@@H]2Cn3c(ccc(C4=CCCC4)c3=O)[C@H]1N2Cc1ccccn1`: the inhibition was -3.42% (inactive).

As to `Cc1ccc(S(=O)(=O)CCC(=O)Nc2nnc(CC(C)C)s2)cc1`, the inhibition was -2.4% (inactive).

For the molecule `O=C(Nc1ccc(Cl)cc1)C1Cc2c(-c3ccc4c(c3)OCO4)ccnc2O1` (stereo not drawn), the inhibition is 8.69% (inactive).

In the case of `COC(=O)C1=C(C)N(Cc2cccc(C(F)(F)F)c2)C(=NCc2ccccc2)NC1c1ccc(Cl)cc1` (stereo not drawn), the inhibition was 36.5% (inactive).

Take `Cc1ccc(-n2c(-c3ccc(Cl)cc3)n[nH]c2=S)cc1`: the inhibition was 3.61% (inactive).

`C[C@@H]1CCCCO[C@@H](CN(C)Cc2ccncc2)[C@H](C)CN([C@H](C)CO)C(=O)c2cc(NC(=O)CCC(F)(F)F)ccc2O1`: the inhibition was -2.85% (inactive).

`CCc1nc2ccccc2c(C(=O)NCc2ccc(OC)cc2)c1C`: the inhibition is 22.9% (inactive).

Take `Cc1ccc2nc(-c3ccncc3)cc(C(=O)Nc3ccc4c(c3)OCCO4)c2c1`: the inhibition was 57.8% (active).

Take `COc1ccc(CNC(=O)C[C@@H]2C=C[C@@H](NC(=O)c3ccc4c(c3)OCO4)[C@@H](CO)O2)cc1`: the inhibition was -0.519% (inactive).

Turning to `C[C@H]1CN([C@@H](C)CO)C(=O)c2cc(/C=C/c3ccccc3)cnc2O[C@@H]1CN(C)C(=O)NC1CCCCC1`, the inhibition is -13.4% (inactive).

For `COc1ccc(-c2noc(CNC(=O)C(C)Oc3ccccc3)n2)cc1` (stereo not drawn), the inhibition was -7.08% (inactive).

For `COc1cccc2c1C(=O)c1c(O)c3c(c(O)c1C2=O)CC(O)(C(C)=NNC(=O)c1ccc(Cl)c(Cl)c1)CC3OC1CC(N)C(O)C(C)O1` (stereo not drawn), the inhibition was 63.6% (active).

As to `C/C=C/c1ccc(C2[C@H]3CNC[C@@H]2N3Cc2cccc(F)c2)cc1` (stereo partly drawn), the inhibition is 4.29% (inactive).

Consider `CO[C@@H]1CN(C)C(=O)c2ccc(NC(=O)NC(C)C)cc2OC[C@@H](C)N(Cc2ccc(-c3ccccn3)cc2)C[C@H]1C`, for which the inhibition is 0.576% (inactive).

For the molecule `Cc1ccc(C(=O)Nc2nc3ccc(Cl)cc3s2)o1`, the inhibition was -92.8% (inactive).

As for `C[C@H]1CN([C@@H](C)CO)C(=O)c2ccccc2-c2ccccc2CO[C@@H]1CN(C)C(=O)CCN(C)C`, the inhibition was 2.93% (inactive).

Take `C#Cc1cc(N2CCN(C(=O)c3ccoc3)CC2)n2nc(-c3cccc(Cl)c3)cc2n1`: the inhibition was 53% (active).

For `CCCN1C[C@@H](C)[C@@H](OC)CN(C)C(=O)c2cc(NC(=O)C3CCC3)ccc2OC[C@H]1C`, the inhibition was 4.62% (inactive).

As to `COc1ccc(NC(=O)C2(C)Cc3c(-c4ccc(C(N)=O)cc4)ccnc3O2)cc1` (stereo not drawn), the inhibition was 9.42% (inactive).

Take `C[C@H]1CN([C@@H](C)CO)S(=O)(=O)c2ccc(C#Cc3ccncc3)cc2O[C@@H]1CN(C)C(=O)Nc1ccc2c(c1)OCO2`: the inhibition was 55.5% (active).

Turning to `C[C@@H](O)C#Cc1ccc([C@H]2[C@H]3CN(C(=O)c4ccc5c(c4)OCO5)CCCCN3[C@H]2CO)cc1`, the inhibition was -9.79% (inactive).

For `COCC(=O)Nc1ccc2c(c1)OC[C@@H](C)N(C(=O)c1cnccn1)C[C@H](C)[C@@H](OC)CN(C)C2=O`, the inhibition was -0.326% (inactive).

On to `C[C@@H]1CN([C@H](C)CO)C(=O)c2cc(NS(=O)(=O)c3cn(C)cn3)ccc2O[C@@H]1CN(C)Cc1ccc(C(=O)Nc2ccccc2N)cc1`, for which the inhibition was -4.91% (inactive).

`CN(C)C(=O)[C@@H]1[C@@H](CO)[C@@H]2Cn3c(ccc(-c4ccncc4)c3=O)[C@H]1N2C(=O)NC1CCCC1`: the inhibition was -5.42% (inactive).

With `COc1ccc(/C=C/c2noc(-c3ccccc3OC(C)=O)n2)cc1`, the inhibition is 6.55% (inactive).

For the molecule `N#Cc1cccc(-c2ccc(C3[C@H]4CNC[C@@H]3N4S(=O)(=O)c3ccc(-c4ccccc4)cc3)cc2)c1` (stereo partly drawn), the inhibition was 3.68% (inactive) and -7.87% (inactive).

Values taken from PubChem BioAssay AID651661 (Broad Institute, 2012).
